# Measurements reported in ChEMBL document CHEMBL3988442, “University of Dundee, Small-Polar-MMV Screening Library” (2021).
# Among all 48,000 compounds or so, about 13,000 (27%) showed an effect of 50% or more. Some of the results follow.
# Test system: Wolbachia pipientis
# Test: Anti-Wolbachia Cell-Based Screen
# Assay type: functional
# Design: scale not given: in the data most compounds retested in dose-response had high values
# Conditions: 5 µM
row,Compound,Percent Effect
1,Cc1cc2n(n1)CC(CNC1CCN(c3ccccn3)CC1)CN2 (stereo not drawn),4.836%
2,Cc1cc(CN(C)C(=O)NC2CCC(O)CC2)no1 (stereo not drawn),-5.162%
3,CCc1noc(CN2CCC(C(=O)Nc3cnn(CC)c3)CC2)n1,82.9%
4,O=C(NCc1ccc(Cl)cc1)[C@@H]1Cc2[nH]cnc2CN1CC1CC1,10.78%
5,CC(C)COC(C)C(=O)N1CCCCC1 (stereo not drawn),22.01%
6,CCn1nnc2c1C(COCCN(C)C)CN(Cc1ccc(C)s1)C2.O=C(O)C(F)(F)F.O=C(O)C(F)(F)F (stereo not drawn),104.1%
7,Cc1cccc(NC(=O)NCCCn2nc3ccccn3c2=O)c1C,-5.568%
8,Cc1ccc(N2CC[C@@H]3[C@@H]2CCN3C(=O)Cc2ccsc2)nn1.O=C(O)C(F)(F)F,97.7%
9,CC(C)c1ccccc1NC(=O)N1C[C@@H]2CC[C@H](C1)N(C)C2=O,-22.21%
10,Cn1ccnc1CCNC(=O)NCCC1CCCCO1 (stereo not drawn),-7.857%
11,Cc1nc(C2CCN(C(=O)CO)CC2)cc(N2CCOCC2)n1,8.233%
12,Cc1nc(N(Cc2ccncc2)CC2CCCO2)c2ccsc2n1 (stereo not drawn),2.161%
13,c1cncc(CNc2cccc(OCCN3CCCCC3)c2)c1,1.449%
14,Cc1ccc(CN(C)C(=O)c2n[nH]c(N)c2-c2ccccc2)o1,90.65%
15,Cc1ccc2c(c1)C(NCc1nnc3n1CCCCC3)CCCO2 (stereo not drawn),-29.11%
16,Cc1cc(CN(C)C(=O)c2ccc(Cl)c(S(C)(=O)=O)c2)no1,-0.7928%
17,CCc1nc(N2CCN(c3ncccc3C#N)CC2)c2cnn(C)c2n1,-1.782%
18,Cc1ccc(CN2C[C@H](OCC3CCOCC3)[C@H]3COC[C@H]32)o1.O=C(O)C(F)(F)F,113.3%
19,CN(C)S(=O)(=O)N1CCCC1C(=O)N1CCSCC1 (stereo not drawn),-27.44%
20,CCc1nn(C)c(Cl)c1CN1CCN(c2ccc(C(N)=O)cn2)CC1,-7.307%
21,Cc1ccc(NC(=O)N(C)C)c(C(=O)OCC(=O)NC2CCCC2)c1,-9.857%
22,CC(=O)NCC(=O)N1CCOC(c2cccc(N)n2)C1 (stereo not drawn),128.4%
23,O=C(NCC(=O)N1CC2(CCCC2)c2c(F)cccc21)C1CC1,-3.819%

row,Compound,Percent Effect
1,CCn1nc(C)c(CCNC(=O)c2coc(CN3CCOCC3)c2)c1C,-5.303%
2,Cc1ccc(CNC(=O)CN(C)CC2CCN(CCO)CC2)s1,-11.99%
3,CC(C)C(NC(=O)Cc1ccccc1)C(=O)NCc1ccc(O)nc1 (stereo not drawn),106%
4,CCN(CC)c1ccc2ccc(C(=O)O)cn12,-4.44%
5,Cc1ccc(C(=O)NCC2CCCCO2)c(=O)[nH]1 (stereo not drawn),8.158%
6,CC(C)Nc1nc(N2CCCC2)nc2c1CN(C(C)C)CC2,4.85%
7,O=C(c1ccccc1-n1cccn1)N1CCCN(c2cccnn2)CC1,-6.198%
8,COc1ccc(C(=O)NC2CC2)c(OC2CCN(CC3CC3)CC2)c1,4.837%
9,Cn1ccc(CN2CCCC23CCN(Cc2nccn2C)CC3)n1.O=C(O)C(F)(F)F.O=C(O)C(F)(F)F,97.85%
10,CN(C)C(=O)c1cccnc1SCc1ccccc1Cl,128.1%
11,Cc1cc(C)n(CC2CN(CC(=O)NC3CCOCC3)CCO2)n1 (stereo not drawn),89.87%
12,CC(C)c1ncncc1C(=O)N1CCCN(Cc2cccs2)CC1,14.44%
13,CCc1nc(C2CCCN2C(=O)c2ncoc2CC)no1 (stereo not drawn),6.406%
14,CN(C)c1nccnc1C1CCN(c2cnccn2)CC1,116.7%
15,CCNc1cc2c(nn1)CCN(C(=O)c1cc3ccccc3[nH]c1=O)C2,-5.583%
16,CCN1CCN(C(=O)c2cc(NC(=O)c3ccccc3)n(C)n2)CC1,93.08%
17,CCC(C)NC(=O)c1ccc(-c2ccco2)[nH]c1=O (stereo not drawn),3.717%
18,COC1CCN(C(=O)COC(C)=O)CC(=O)N(C)c2ccccc21 (stereo not drawn),102.8%
19,CS(=O)(=O)N1C[C@@H]2CCN(C(=O)c3ccco3)[C@@H]2C1,-6.962%
20,CCc1nn(C)c(Cl)c1CN1CCCC2(C1)CN(C)C(=O)O2 (stereo not drawn),101.8%
21,CCc1nc(CCn2ccc3nc(OC)c(C#N)cc3c2=O)no1,0.8236%
22,Cc1ccc(C(=O)Nc2nnc(CC(C)C)s2)c(-n2cnnn2)c1C,125.4%
23,Cc1n[nH]c(-c2ccc(NC(=O)C(C)(C)N3CCN(C)CC3)cc2)n1,-11.99%

row,Compound,Percent Effect
1,CCc1nnc2n1CCN(C(=O)CN(C)C1CC1)C2,84.19%
2,N#Cc1cccc(CS(=O)(=O)NCCC(O)c2ccccc2)c1 (stereo not drawn),7.655%
3,CCN(Cc1ccccc1)Cc1nc2c(cnn2C)c(=O)[nH]1,106.9%
4,COc1ccc(S(=O)(=O)Cc2noc(CC(C)C)n2)cc1,-2.844%
5,COCCc1noc(-c2ccc(-c3cc[nH]n3)nc2)n1,6.666%
6,COc1ccccc1N1CCCC(Nc2ncccn2)C1=O (stereo not drawn),-13.39%
7,CNC(=O)c1cc(C2CCCNC2)n[nH]1.Cl (stereo not drawn),96.41%
8,NC(=O)COc1ccc(C2NC(=O)CN2Cc2ccc(Br)cc2)cc1 (stereo not drawn),110.3%
9,Cc1nc(C2CCN(C(=O)c3ccc(=O)n(C)c3)CC2)c2sccn12,-4.246%
10,O=C(c1ccccc1OCC1CC1)N1CCCC1Cn1cccn1 (stereo not drawn),15.75%
11,COC(=O)CCC(=O)N1CCc2[nH]nc(-c3ccc4c(c3)OCO4)c2C1,6.027%
12,CNc1cc(C)nc(C2CN(Cc3ccc(C)nc3)CCO2)c1 (stereo not drawn),-3.28%
13,COCCn1cnc2ccc(NC(=O)c3ccccn3)cc2c1=O,106.6%
14,Cc1oc(NC(=O)C(C)N2CCN(CCO)CC2)c(C#N)c1C (stereo not drawn),14.13%
15,CCCc1nc(C(=O)N2CCN(C(=O)c3ccc(OC)cc3)CC2)cs1,10.06%
16,COc1cccc(CN(C)Cc2cc(C#N)ccc2F)c1OC,-16.49%
17,Cn1cc(CN2CC[C@@H]3O[C@H](C(=O)N4CCOCC4)C[C@@H]32)cn1,5.245%
18,CCOC(=O)[C@]12CCCN(Cc3nccs3)C[C@H]1CN(CCOC)C2.O=C(O)C(F)(F)F.O=C(O)C(F)(F)F,-1.05%
19,CC(=O)NCc1ccc(C(=O)N2CCCC2c2cnn(C)c2)o1 (stereo not drawn),4.332%
20,CCn1nc(C)c(CN(CCOC)C(=O)c2cnc(C)nc2O)c1C,-5.757%
21,CCN(c1ccc(C(=O)N2CCC(C(N)=O)CC2)cc1)S(=O)(=O)CC,125.1%
22,Cn1cc(CN2CC[C@@H]3[C@@H]2CCN3Cc2ccc3c(c2)OCO3)cn1.O=C(O)C(F)(F)F.O=C(O)C(F)(F)F,-8.648%
23,c1cnc(CC2CCN(c3cnccn3)CC2)cn1,139.5%

row,Compound,Percent Effect
1,O=C(O)c1ccnc(-c2ccnc(N3CCCCCC3)n2)c1,-0.3436%
2,Cc1cc(CS(=O)(=O)NC2CCCc3ccccc32)on1 (stereo not drawn),-2.074%
3,CN(Cc1ccsc1)C(=O)Nc1ccc(S(=O)(=O)N(C)C)cc1,5.237%
4,Cc1nc(CN(C)C2CCN(Cc3nc4ccccc4s3)C2)no1 (stereo not drawn),10.14%
5,COc1ccc2c(c1)ncn2C[C@]1(O)CCCN2CCCC[C@@H]21,108.1%
6,CCc1ccc(CNc2ccccc2CN2CCC(O)CC2)o1,-8.641%
7,COC1CCN(C(=O)Cn2cccc(C(F)(F)F)c2=O)C1 (stereo not drawn),-0.2293%
8,CS(=O)(=O)CCNCc1ccc(OCc2ccccn2)cc1,-3.882%
9,O=C(N1CCCC(n2cncn2)C1)C1(c2cccc(F)c2)CC1 (stereo not drawn),123%
10,Cc1ncsc1CCN(C)C(=O)CN1CC2(CCCC2)CC1=O,-2.773%
11,Cc1cnn(C2CCCN(C(=O)c3cn(-c4ccccc4)nn3)C2)c1 (stereo not drawn),117.4%
12,COc1ccc(-c2cc(C(=O)Nc3nc[nH]n3)[nH]n2)cc1,117.7%
13,Cc1cc(CNCc2c(C)nn(C)c2N2CCOCC2)no1,-8.986%
14,O=C(COCc1ccccc1)N1CCC(OCc2cccnc2)CC1,-1.111%
15,CCN(Cc1nc2c(cnn2C)c(=O)[nH]1)Cc1ccco1,83.36%
16,O=C(CSC1=NS(=O)(=O)c2cc(F)ccc2N1)c1ccccc1,100.3%
17,CN(CCCc1nccn1C)c1nccc(N2CCC(O)C2)n1 (stereo not drawn),13.17%
18,COc1ccc(CCC(=O)N2CCNCC2C(=O)N2CCCC2)cc1 (stereo not drawn),99.9%
19,O=C(Nc1ccc(-c2csnn2)cc1)N1CC[C@H](O)C1,-5.302%
20,Cc1nn(CCO)c(C)c1CNC1CCc2c(Cl)cccc21 (stereo not drawn),9.566%
21,CCN(c1ccc(C(=O)N2CCCCC2)cc1)S(=O)(=O)CC,114.5%
22,CCNS(=O)(=O)c1ccc(C)c(C(=O)N(CCC#N)Cc2ccco2)c1,-4.86%
23,CCCn1nccc1C(=O)N1CCN(C2CCc3ccccc3C2)CC1 (stereo not drawn),-8.816%

row,Compound,Percent Effect
1,Cc1cnccc1CN1C[C@@H](O)[C@H](Oc2cccc(F)c2)C1,-1.659%
2,O=C(NCc1ccc2c(c1)OCCO2)N1CCC(CO)CC1,-3.134%
3,CC(C)Cn1nc2ccc(S(=O)(=O)N3CCC(C)CC3)cn2c1=O,132.8%
4,Cc1cc(C)n(CCC2CC(=O)Nc3cc4[nH]ncc4cc32)n1 (stereo not drawn),5.657%
5,O=C(O)C(F)(F)F.O=C(O)C(F)(F)F.c1cc(CN2C[C@@H]3OCCN(CC4CC4)[C@@H]3C2)n[nH]1,105.8%
6,Cc1ccc(C(CNCc2ccncc2)N2CCOCC2)s1 (stereo not drawn),-8.996%
7,Cc1nc(C(C)C)sc1C(=O)N1CCC(C(N)=O)CC1,81.6%
8,CC(=O)NCc1ccc(C(=O)N2CCCCC2Cn2cccn2)o1 (stereo not drawn),-0.4212%
9,CCO[C@@H]1CO[C@@]2(CCCN(S(=O)(=O)c3cccnc3)C2)C1.O=C(O)C(F)(F)F,-5.792%
10,Cn1cc(NC(=O)c2cccc(C(F)(F)F)c2)c(=O)n(C)c1=O,-3.646%
11,CCN1C(=O)CC(c2cnn(C)c2)C12CCN(C(=O)c1ccoc1)CC2 (stereo not drawn),0.4401%
12,Cc1nc(C(NC(=O)c2cc(C(C)C)[nH]n2)c2ccccc2)n[nH]1 (stereo not drawn),-6.911%
13,Cc1cccc(CNC[C@H]2COCc3nc4cccnc4n32)n1,-11.24%
14,Cc1noc(C)c1CN(C)C(=O)c1cnc(C2CC2)nc1O,-11.89%
15,CC1CN(C)CCN1Cc1cccc(C(=O)NCc2ccco2)c1 (stereo not drawn),11.16%
16,O=C(CSCC1CC1)N1C[C@@H]2CC[C@H](C1)N(Cc1ccccn1)C2=O,4.164%
17,CCOc1cccc(NS(=O)(=O)c2cc(C(=O)O)cs2)c1,19.91%
18,CCc1cccc(NS(=O)(=O)c2cc3c(c(C(=O)O)c2)OCCO3)c1,10.09%
19,Cn1cc(C(=O)N2CCCC(Cc3cnccn3)C2)cn1 (stereo not drawn),110.5%
20,CCN(CCC(F)(F)F)S(=O)(=O)c1cccc(F)c1C#N,-15.21%
21,Cc1ccsc1CN1CC[C@H]2OCC[C@@]2(C(=O)N2CCCO2)C1.O=C(O)C(F)(F)F,103.7%
